Several values for one entry are separate records, joined by “and”; a condition that tells them apart may be missing. Equal entries are not always repeated. This is part of a sample that, as a whole, favours compounds with a hit. Of some 83,000 tested, about 20% had one in any assay.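 48-hour exposure, single concentration, 96-well plates; percent growth endpoint where 0 means no net growth. Active: below 10.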 Activity calls are given as the source filed them.
Experiments:
Assay in all cases: NCI-60 one-dose screen, 48 h (100 = growth as untreated, 0 = no growth, -100 = all killed)
Settings in all cases: 10 µM unless noted
SK-MEL-2 melanoma = test system: SK-MEL-2 melanoma
EKVX NSCLC = test system: EKVX NSCLC
SN12C renal = test system: SN12C renal
UO-31 renal = test system: UO-31 renal
TK-10 renal = test system: TK-10 renal
ACHN renal = test system: ACHN renal
CAKI-1 renal = test system: CAKI-1 renal
A498 renal = test system: A498 renal
CCRF-CEM leukemia = test system: CCRF-CEM leukemia
MOLT-4 leukemia = test system: MOLT-4 leukemia
SR leukemia = test system: SR leukemia
RPMI-8226 leukemia = test system: RPMI-8226 leukemia
OVCAR-8 ovarian = test system: OVCAR-8 ovarian
OVCAR-4 ovarian = test system: OVCAR-4 ovarian
SK-OV-3 ovarian = test system: SK-OV-3 ovarian
IGROV1 ovarian = test system: IGROV1 ovarian
OVCAR-3 ovarian = test system: OVCAR-3 ovarian
HS 578T breast = test system: HS 578T breast
NCI/ADR-RES ovarian = test system: NCI/ADR-RES ovarian
OVCAR-5 ovarian = test system: OVCAR-5 ovarian

Measured: growth

CC[C@@H]1NC(=O)[C@H]([C@H](O)[C@H](C)C/C=C/c2ccc(CN3C(=O)C(C)=C(C)C3=O)cc2)N(C)C(=O)[C@H](C(C)C)N(C)C(=O)[C@H](CC(C)C)N(C)C(=O)[C@H](CC(C)C)N(C)C(=O)[C@@H](C)NC(=O)[C@H](C)NC(=O)[C@H](CC(C)C)N(C)C(=O)[C@H](C(C)C)NC(=O)[C@H](CC(C)C)N(C)C(=O)CN(C)C1=O
inactive: SK-MEL-2 melanoma 81% | EKVX NSCLC 49.1% | SN12C renal 83.9% | UO-31 renal 57.3% | TK-10 renal 75% | ACHN renal 74.7% | CAKI-1 renal 86.3% | A498 renal 54.2% | CCRF-CEM leukemia 63.6% | MOLT-4 leukemia 62.4% | SR leukemia 46.9% | RPMI-8226 leukemia 53.3% | OVCAR-8 ovarian 78.5% | OVCAR-4 ovarian 74.4% | SK-OV-3 ovarian 83.4% | IGROV1 ovarian 68.6% | OVCAR-3 ovarian 76.7% | HS 578T breast 83.9% | NCI/ADR-RES ovarian 76.5%

CCNC(=O)Nc1ncccc1OCc1ccc(F)cc1
inactive: SK-MEL-2 melanoma 99.8% | EKVX NSCLC 102% | SN12C renal 107% | UO-31 renal 93.7% | TK-10 renal 92.8% | ACHN renal 108% | CAKI-1 renal 90.1% | A498 renal 88.3% | CCRF-CEM leukemia 101% | MOLT-4 leukemia 98% | SR leukemia 105% | RPMI-8226 leukemia 106% | OVCAR-8 ovarian 109% | OVCAR-4 ovarian 96.4% | SK-OV-3 ovarian 94.2% | IGROV1 ovarian 102% | OVCAR-3 ovarian 102% | HS 578T breast 112% | NCI/ADR-RES ovarian 93.4%

COc1ccccc1/C=C/C(=O)/C=C/c1ccccc1OC
-0.48% (active) and 50.4% (inactive): HS 578T breast
-25.9% (active) and 16.5% (inactive): OVCAR-8 ovarian
5.47% (active) and 14.6% (inactive): SK-OV-3 ovarian
-48.3% (active) and 22.8% (inactive): A498 renal
16.2% (inactive) and 7.78% (active): SR leukemia
-2.31% (active) and 18.6% (inactive): NCI/ADR-RES ovarian
active: SK-MEL-2 melanoma 2.6% and 1.3% | SN12C renal -27.2% and -3.57% | UO-31 renal -89.9% and -54.9% | TK-10 renal -11.8% and 0.143% | ACHN renal -62.5% and -84.2% | RPMI-8226 leukemia 7.24% and 1.3% | IGROV1 ovarian -53.8% and -46.1% | OVCAR-3 ovarian -29.1% and -36.7%
17.5% (inactive) and 4.88% (active): CAKI-1 renal
15.5% (inactive) and 6.56% (active): CCRF-CEM leukemia
inactive: EKVX NSCLC 12.6% | MOLT-4 leukemia 14.8% and 12.1% | OVCAR-4 ovarian 20.6% and 13%

C#Cc1cc(C(=O)Nc2ccc(CN3CCN(C)CC3)c(C(F)(F)F)c2)ccc1C
inactive: SK-MEL-2 melanoma 91.1% | EKVX NSCLC 91.5% | SN12C renal 84.5% | UO-31 renal 60.2% | TK-10 renal 94.7% | ACHN renal 92.2% | CAKI-1 renal 63.7% | A498 renal 63.9% | CCRF-CEM leukemia 74.8% | MOLT-4 leukemia 58.9% | SR leukemia 58.7% | RPMI-8226 leukemia 59.5% | OVCAR-8 ovarian 77.4% | OVCAR-5 ovarian 74.6% | OVCAR-4 ovarian 72.3% | SK-OV-3 ovarian 93.2% | IGROV1 ovarian 75.7% | OVCAR-3 ovarian 86.4% | HS 578T breast 64.7% | NCI/ADR-RES ovarian 82.2%

Cn1cc(-c2csc(-c3cn(CCOC(N)=O)c4ccccc34)n2)c2cccnc21
inactive: SK-MEL-2 melanoma 84.8% | EKVX NSCLC 68.7% | SN12C renal 88.3% | UO-31 renal 79.6% | TK-10 renal 82.6% | ACHN renal 97% | CAKI-1 renal 88.2% | A498 renal 19% | CCRF-CEM leukemia 73.9% | MOLT-4 leukemia 69.1% | SR leukemia 20.3% | RPMI-8226 leukemia 74.1% | OVCAR-8 ovarian 89.4% | OVCAR-4 ovarian 102% | SK-OV-3 ovarian 95.2% | IGROV1 ovarian 77.7% | OVCAR-3 ovarian 94.9% | HS 578T breast 92.6% | NCI/ADR-RES ovarian 82.9%

COC1/C=C/OC2(C)Oc3c(C)c(O)c4c(O)c(c(C=NOC(c5ccccc5)c5ccccc5)c(O)c4c3C2=O)NC(=O)/C(C)=C/C=C/C(C)C(O)C(C)C(O)C(C)C(OC(C)=O)C1C (centres undefined)
active: SK-MEL-2 melanoma -24.9% | MOLT-4 leukemia 5.43% | SR leukemia -5.09% | RPMI-8226 leukemia 3.28% | SK-OV-3 ovarian -34% | HS 578T breast -5.16%
inactive: EKVX NSCLC 20.4% | SN12C renal 17.3% | UO-31 renal 27.2% | TK-10 renal 30.9% | ACHN renal 20.3% | CAKI-1 renal 14% | A498 renal 58.5% | CCRF-CEM leukemia 13.5% | OVCAR-8 ovarian 24.8% | OVCAR-4 ovarian 15.2% | IGROV1 ovarian 29.8% | OVCAR-3 ovarian 11.9% | NCI/ADR-RES ovarian 28.9%

Cc1oc2c(Cc3ccc(NC(=O)c4ccc(Cl)cc4)cc3)ncnc2c1C(=O)NO
inactive: SK-MEL-2 melanoma 88.3% | EKVX NSCLC 102% | SN12C renal 103% | UO-31 renal 85.4% | TK-10 renal 95.6% | ACHN renal 106% | CAKI-1 renal 98.9% | A498 renal 85.2% | CCRF-CEM leukemia 90.9% | MOLT-4 leukemia 82.5% | SR leukemia 71.2% | RPMI-8226 leukemia 92.4% | OVCAR-8 ovarian 98.5% | OVCAR-4 ovarian 109% | SK-OV-3 ovarian 94.1% | IGROV1 ovarian 103% | OVCAR-3 ovarian 95.8% | HS 578T breast 113% | NCI/ADR-RES ovarian 98.2%

From PubChem BioAssay (NCI)
